Results filed as inconclusive are left out. Activity calls are given as the source filed them. Calls follow the shape of the full dose curve.
% is scaled to controls: 0 for no effect and ±100 for the full control effect.

The assay deals with Atrial natriuretic peptide receptor 1 (Homo sapiens) (UniProt P16066). The experiment in a line: Natriuretic polypeptide receptor (hNpr1) antagonism - Pilot CMLD screen (AID 1347052).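 Also: HEK293 cells with hNpr1 stimulated by hNppA peptide at 0.1 nM; cGMP level read as GloSensor luciferase luminescence after agonist stimulation.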 Conditions: HEK293 hNpr1 GloSensor cGMP luminescence, ANP-stimulated; series mostly up to 9.22 µM; activity change, negative = inhibition: at the top concentration.
Chain of Atrial natriuretic peptide receptor 1 (Homo sapiens) (P16066 whole entry, looked up): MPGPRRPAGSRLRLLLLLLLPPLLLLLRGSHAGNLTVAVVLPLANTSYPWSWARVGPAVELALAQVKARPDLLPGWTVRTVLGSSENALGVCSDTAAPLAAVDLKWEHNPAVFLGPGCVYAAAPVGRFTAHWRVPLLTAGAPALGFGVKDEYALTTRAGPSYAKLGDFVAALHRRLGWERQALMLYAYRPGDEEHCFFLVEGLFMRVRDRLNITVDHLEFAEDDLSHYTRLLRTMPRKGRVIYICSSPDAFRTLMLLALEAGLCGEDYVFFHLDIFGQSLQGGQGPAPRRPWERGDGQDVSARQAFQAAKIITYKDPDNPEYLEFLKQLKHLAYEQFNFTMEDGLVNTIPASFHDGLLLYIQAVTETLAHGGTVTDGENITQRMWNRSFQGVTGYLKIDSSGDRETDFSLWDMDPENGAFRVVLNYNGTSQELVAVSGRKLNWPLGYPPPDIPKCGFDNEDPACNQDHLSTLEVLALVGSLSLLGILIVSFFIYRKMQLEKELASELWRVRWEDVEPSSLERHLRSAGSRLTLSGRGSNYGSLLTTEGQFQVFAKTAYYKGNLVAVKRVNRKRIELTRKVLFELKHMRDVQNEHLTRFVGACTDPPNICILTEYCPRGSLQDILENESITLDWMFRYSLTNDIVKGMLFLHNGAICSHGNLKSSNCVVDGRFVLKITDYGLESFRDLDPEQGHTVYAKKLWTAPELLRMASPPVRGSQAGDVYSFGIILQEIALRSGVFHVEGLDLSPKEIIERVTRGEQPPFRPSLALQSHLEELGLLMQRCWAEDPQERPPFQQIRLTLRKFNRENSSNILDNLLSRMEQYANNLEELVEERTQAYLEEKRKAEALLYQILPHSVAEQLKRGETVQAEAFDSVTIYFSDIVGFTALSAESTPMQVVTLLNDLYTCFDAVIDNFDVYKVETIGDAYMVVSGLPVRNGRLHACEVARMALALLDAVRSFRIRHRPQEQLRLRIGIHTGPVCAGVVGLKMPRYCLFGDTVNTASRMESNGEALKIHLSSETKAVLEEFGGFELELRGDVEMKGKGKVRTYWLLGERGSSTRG
As to `C=CCN1c2ccccc2[C@]23CCC(=O)N(CC(=O)OC)C2=NC(C(=O)OC)=C(C(=O)OC)[C@H]13`, the “activity change, negative = inhibition” value was -0.411% (inactive). The same measure, in the same setting: the figure for `COc1ccc2c3c(c(=O)oc2c1)[C@H]1O[C@](CCCCN2C(=O)c4ccccc4C2=O)(Cc2cc(OC)c(OC)cc21)O3` is -0.657% (inactive). Still for that read-out and setting: the figure for `C[C@@H]1C=CCC(=O)N2[C@H](CC(=O)N[C@@H]1c1ccccc1)C[C@@H](C)[C@@H]2c1ccccc1` is 6.71% (inactive); for `C=CC[C@@H]1C=C[C@H](ON=C(C)CCN2CCCc3nc(C)c(C)cc32)[C@H](CO)O1` it is 4.7% (inactive); for `COC(=O)CC1=CO[C@@H](O)[C@@H]2C(CO)=CC[C@@H]12` it is 0.24% (inactive).

As for `COC(=O)CC=C1c2ccccc2[C@@H](OC)[C@@H]1C`, the Potency result is “inactive”. For the compound `COC(=O)N[C@H](C(C(=O)OC)=C(C)NCc1ccccc1)c1ccco1`, the “activity change, negative = inhibition” value is 0.116% (inactive). In the case of `CC(=O)C1=C(C)N(Cc2ccccc2)C(=O)NC1CCc1ccccc1` (stereo not given), the “activity change, negative = inhibition” value is -2.34% (inactive).

With `COC(=O)C1=C(C)N(CC2CC2)C(=O)NC1c1ccc(Br)cc1` (stereo not given), the “activity change, negative = inhibition” value was -1.1% (inactive).

As for `COc1ccc2c(c1)CO[C@H]([C@H](O)CO)[C@H]2C=CC#Cc1ccc(C(C)(C)C)cc1`, the “activity change, negative = inhibition” value is 0.269% (inactive). Take `COC(=O)CCCC1=CC2=C(c3ccccc3)C(=O)C(C)(OC(=O)C3CCCC3)C(=O)C2=CN1c1ccc(OC)cc1` (stereo not given): the “activity change, negative = inhibition” value is -1.97% (inactive). Still for that read-out and setting: the figure for `COc1ccc([C@]23Cc4ccccc4[C@H](O2)c2c(cc(-c4ccccc4)oc2=O)O3)cc1` is 3.34% (inactive); for `COC1=C[C@H](C(=O)N[C@H]2CCCC[C@H]2NC(C)=O)[C@H](C)[C@@H](c2ccccc2)CC1=O` it is -13.5% (inactive); for `C[C@@H](ON=C1[C@H]2CCn3c(=O)n(-c4ccccc4)c(=O)n3[C@@H]2[C@H](O)[C@@H]2O[C@H]12)c1cn([C@@H]2COC[C@@H]2O)nn1` it is 1.55% (inactive).

With `CCN1C(=NCc2cccc(C(F)(F)F)c2)NC(c2cccc(F)c2)C(C(=O)OC)=C1C` (stereo not given), the “activity change, negative = inhibition” value was -2.66% (inactive).

On to `CCN1C(=NCCCOC(C)C)N[C@@H](CCc2ccccc2)[C@H](C(=O)NCCCOC(C)C)[C@H]1C`, for which the “activity change, negative = inhibition” value is -0.228% (inactive). The same measure, in the same setting: the figure for `COC(=O)C1=C(C(=O)OC)[C@@H]2N(C)c3ccc(OC)cc3[C@@]23C[C@@H](C(=O)OC)N(C(=O)NCCBr)C3=N1` is -1.13% (inactive). Same read-out and setting: the figure for `CCCCc1nc2c(c3c1C[C@H](C)OC3)CN(S(=O)(=O)c1ccccc1C(=O)OC)CC2` is 1.86% (inactive).

Regarding `CC1(C)CC(=O)C2=C(C1)O[C@@]1(c3ccsc3)Cc3cc(C#N)ccc3[C@H]2O1`, the “activity change, negative = inhibition” value was 2.48% (inactive). Same read-out and setting: the result for `COc1cccc([C@H]2Oc3ccc(OC)cc3C(=NO[C@H](C)CN3CCCc4nc(C)c(C)cc43)[C@H]2O)c1` reads 4.28% (inactive); that for `CC(CCC(=O)OC[C@H]1O[C@H](C#Cc2ccccc2)C=C[C@H]1Oc1ccc(C)cc1)=NO[C@H](C)c1cn([C@@H]2COC[C@@H]2O)nn1`, 0.386% (inactive); that for `c1ccc(CCc2nc(-c3ccccc3)oc2NC2CCCCC2)cc1`, 0.308% (inactive). With `CC(C)=CCN1C(=O)[C@@]2(CC(C)=C[C@@H](COCc3ccccc3)O2)c2ccccc21`, the “activity change, negative = inhibition” value was 1.21% (inactive).

On to `COc1cccc(-c2coc3ccc(Br)cc3c2=O)c1`, for which the “activity change, negative = inhibition” value was -17.2% (inactive). Still for that read-out and setting: the result for `Cc1c(O)c(=O)ccn1Cc1ccccc1` reads 2.35% (inactive); that for `COC(=O)C(C(=O)OC)[C@@H]1O[C@@]23COC=C[C@]2(C)[C@@H]3c2ccccc21`, 1.31% (inactive); that for `CC(C)=CCCC(C)=CCN1C(=O)[C@]2(O[C@H](COc3ccccc3)CC3=CCCC32)c2c(Br)cccc21` (stereo not given in full), 11.9% (inactive). Still for that read-out and setting: the result for `O=C1C2=C(C(=O)c3ccccc31)[C@H]1O[C@](c3ccsc3)(Cc3c1ccc1ccccc31)O2` reads -0.742% (inactive); that for `O=C1CCCC2=C1[C@H]1O[C@](c3ccsc3)(Cc3c1ccc1ccccc31)O2`, 3.88% (inactive); that for `C[C@H]1CC[C@H]2C(=O)N[C@H](Cc3ccccc3)C(=O)N2[C@H]1c1ccccc1`, 7.21% (inactive). For the compound `N#Cc1ccc2c(c1)C[C@]1(CCCCN3C(=O)c4ccccc4C3=O)Oc3cc(-c4ccccc4)oc(=O)c3[C@H]2O1`, the “activity change, negative = inhibition” value was -24.9% (inactive). In the case of `COC(=O)N1C(c2ccccc2)=Cc2ccccc2C1C1(C(=O)OC)CCCC1=O` (stereo not given), the Potency result is “inactive”. Turning to `CCCNC(=O)OC[C@H]1O[C@H](CCON=C(C)CCC(=O)OC[C@H]2O[C@H](C#Cc3ccccc3)C=C[C@H]2Oc2ccc(C)cc2)C=C[C@H]1Oc1ccc(OC)cc1`, the “activity change, negative = inhibition” value was -3.26% (inactive). On the same count and under the same terms, the result for `CC(C)[C@@H](OCc1ccccc1)[C@H](C)CON=C1[C@H]2CCn3c(=O)n(-c4ccccc4)c(=O)n3[C@@H]2[C@H](O)[C@@H]2O[C@H]12` reads -0.898% (inactive).

Regarding `COC(=O)c1ccc(CN2C(=O)[C@]3(OCCC=C[C@@H]3C)c3cc(OC)ccc32)cc1`, the “activity change, negative = inhibition” value is 0.557% (inactive). Still for that read-out and setting: the result for `Cc1cc2c(nc1C)CCCCN2C[C@H](C)ON=C[C@@H](C)[C@H](OCc1ccccc1)C(C)C` reads 2.41% (inactive). Still for that read-out and setting: the figure for `O=c1oc2ccccc2c2c1[C@H]1O[C@](c3ccsc3)(Cc3ccccc31)O2` is 7.73% (inactive); for `COc1ccc([C@]23Cc4cc(OC)c(OC)cc4[C@H](O2)c2c(cc(C)oc2=O)O3)cc1` it is -0.0632% (inactive); for `CC1(OC(=O)C2CCCC2)C(=O)C=C2C=C(c3ccsc3)N(Cc3ccccc3)C=C2C1=O` (stereo not given) it is -1.76% (inactive).

Regarding `CC#C[C@H](C)[C@@H](OCOC)[C@H](C[C@H](C)Cc1cc(Br)cc(OCc2ccccc2)c1OC)OC`, the “activity change, negative = inhibition” value was 0.146% (inactive).

The record behind these values is PubChem BioAssay (NCATS).
